Common to all, as to experiment: qHTS profiling for inhibitors of Plasmodium falciparum proliferation (AID 504749); note: nearly all actives have a fitted effect of over 60% in size
What all share (settings): P. falciparum in erythrocytes, SYBR Green DNA, 72 h; series mostly up to 28.7 µM
Background: qHTS replaces the single test concentration by a dilution series.

The test system of one assay is CP260. The gist of the method: (§1)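 SYBR Green fluorescence of parasite DNA, read after lysis and overnight dark incubation, measured growth over 72 h in erythrocyte culture at 0.3% parasitemia and 2.5% hematocrit. Data normalised to DMSO and 0.29 uM artemisinin, with plate-drift correction.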
The test system of another assay is CP262. The gist of the method: as §1
A further assay concerns CP265. The gist of the method: as §1
Another assay deals with CP266. In a few lines:
as §1

In a further assay the test system is CP268. The gist of the method: as §1
A further assay deals with CP269. In a few lines: as §1
In a further assay the test system is CP286. In a few lines: as §1
Another assay deals with CP291. In a few lines: as §1
A further assay relates to CP297. In a few lines:
as §1

The subject of the next assay is CP305. The gist of the method: as §1
In another assay the test system is CP315. The gist of the method:
as §1

A further assay concerns CP325. In a few lines: as §1
A further assay concerns CP329. In a few lines:
as §1

The test system of a further assay is CP335. In a few lines:
as §1

The subject of a further assay is DFO2036. In a few lines:
as §1

For another assay, the system named is DIV14. In a few lines: as §1
In a further assay the test system is DIV17. The gist of the method:
as §1

A further assay concerns DIV30. In a few lines:
as §1

The next assay has as its system Dd2. In a few lines:
as §1

A further assay has as its system ECU. In a few lines:
as §1

Inconclusive results are not listed. More than one record can exist for a structure, and the calls need not agree. Active and inactive are the calls of the source. Calls come from the whole dose curve; as a rule, active = well fitted inhibition curve with a large enough effect; inconclusive = small, poorly fitted or top-dose-only effect; inactive = flat fitted curve, though single readings scatter.
Potency is the fitted concentration of half-maximal effect.

Take `O=C1C2CC=CCC2C(=O)N1SC(Cl)(Cl)Cl` (stereo not given): the Potency entry with CP260, in the assay with CP262, in the assay with CP265, in the assay with CP266, in the assay with CP268 and with CP269 was “inactive” in each case. For the same compound, the Potency entry in the assay with CP286, with CP291, in the assay with CP297, with CP305, in the assay with CP315 and in the assay on CP325 was “inactive” throughout. Further, the Potency entry in the assay on CP329, in the assay on CP335, in the assay on DFO2036, in the assay with DIV14, in the assay on DIV17 and in the assay with DIV30 was “inactive” in each case. The Potency entry in the assay on Dd2 and in the assay with ECU was “inactive” each time.

As to `O=C/C=C/c1ccccc1`, the Potency result with CP260, in the assay with CP262, with CP265, in the assay with CP266, in the assay on CP268 and with CP269 was “inactive” throughout. Besides, the Potency result in the assay on CP286, in the assay with CP291, in the assay on CP297, in the assay on CP305, in the assay on CP315 and in the assay with CP325 was “inactive” in each case. The Potency entry in the assay with CP329, in the assay on DFO2036, with DIV14, with DIV17, in the assay with DIV30 and in the assay with Dd2 was “inactive” in each case. In the assay on ECU, the Potency entry is “inactive”.

Regarding `O=c1[nH]cc(N(CCCl)CCCl)c(=O)[nH]1`, the Potency result with CP260, with CP262, in the assay with CP265, in the assay on CP266, in the assay with CP268 and with CP269 was “inactive” each time. In addition, the Potency result with CP286, with CP291, in the assay with CP297, with CP305, in the assay with CP315 and in the assay with CP329 was “inactive” in each case. Also, the Potency result in the assay on CP335, in the assay with DFO2036, in the assay with DIV14, in the assay with DIV17, in the assay on DIV30 and in the assay on Dd2 was “inactive” in each case. The Potency entry in the assay on ECU was “inactive”.

For `Oc1cc(Cl)c(Cl)cc1Cl`, the Potency entry with CP260, in the assay on CP262, in the assay on CP265, in the assay on CP266, in the assay with CP268 and in the assay on CP269 was “inactive” each time. Further, the Potency result in the assay on CP286, with CP291, in the assay on CP297, with CP305, in the assay on CP315 and in the assay with CP325 was “inactive” each time. In addition, the Potency entry in the assay with CP329, in the assay on CP335, in the assay with DFO2036, in the assay with DIV30, in the assay with Dd2 and in the assay on ECU was “inactive” in each case.

Regarding `CNC1(c2ccccc2Cl)CCCCC1=O` (stereo not given), the Potency entry in the assay on CP260, in the assay with CP262, in the assay on CP265, in the assay with CP266, in the assay with CP268 and in the assay on CP269 was “inactive” in each case. In addition, the Potency entry in the assay on CP286, with CP291, in the assay on CP297, with CP305, in the assay on CP315 and with CP325 was “inactive” throughout. In addition, the Potency result in the assay on CP329, with CP335, in the assay with DFO2036, in the assay on DIV30 and with ECU was “inactive” each time. For the same compound, the Potency in the assay on DIV14 was 9.53 µM (active) and inactive; with DIV17 it was 13.5 µM (active).

As to `CC[N+](C)(CC)CCOC(=O)C(O)(c1ccccc1)c1ccccc1`, the Potency result in the assay on CP260, in the assay on CP262, in the assay on CP265, with CP266, in the assay on CP268 and in the assay with CP269 was “inactive” throughout. The Potency result with CP286, with CP291, in the assay on CP297, in the assay with CP305, with CP315 and with CP325 was “inactive” throughout. In addition, the Potency result in the assay on CP329, with CP335, in the assay on DFO2036, in the assay on DIV14, in the assay on DIV17 and in the assay with DIV30 was “inactive” each time. For the same compound, the Potency entry in the assay on Dd2 and in the assay with ECU was “inactive” each time.

Turning to `c1cc2c(c(NC3=NCCN3)c1)CCCC2`, the Potency entry in the assay on CP260, in the assay on CP262, in the assay on CP265, with CP266, in the assay with CP286 and in the assay on CP325 was “inactive” each time. Further, the Potency result with CP335, in the assay on DFO2036, with Dd2 and with ECU was “inactive” throughout. Besides, the Potency in the assay on DIV14 was 15.1 µM (active).

As for `CCC(=O)O[C@@](Cc1ccccc1)(c1ccccc1)[C@@H](C)CN(C)C`, the Potency result with CP260, in the assay on CP262, in the assay with CP265, in the assay on CP266, in the assay with CP268 and in the assay with CP269 was “inactive” throughout. Besides, the Potency entry with CP286, in the assay with CP291, in the assay on CP297, with CP305, with CP315 and in the assay on CP325 was “inactive” in each case. In addition, the Potency entry in the assay on CP329, in the assay with CP335, in the assay on DFO2036 and in the assay on ECU was “inactive” in each case.

Turning to `Cc1sc2ccccc2c1CC1=NCCN1`, the Potency entry in the assay with CP260, with CP262, with CP265, with CP266, in the assay with CP268 and in the assay on CP269 was “inactive” each time. Further, the Potency result in the assay with CP291, with CP305, in the assay with CP315, with CP325, with CP329 and in the assay with CP335 was “inactive” each time. Besides, the Potency entry in the assay with DFO2036, in the assay on DIV30, in the assay on Dd2 and in the assay with ECU was “inactive” throughout.

Consider `CC(C)Nc1ccc(Nc2ccccc2)cc1`, for which the Potency in the assay with CP260 is 5.62 µM (active); in the assay on CP262, 4.78 µM (active); with CP265, 11.2 µM (active); in the assay on CP266, 8.49 µM (active); with CP268, 10.7 µM (active); in the assay with CP269, 6.75 µM (active). For the same compound, the Potency is 8.91 µM (active) in the assay on CP286; 15.1 µM (active) in the assay with CP291; 4.78 µM (active) in the assay with CP297; 13.5 µM (active) in the assay on CP305; 4.78 µM (active) with CP315; 6.01 µM (active) in the assay with CP325. The Potency in the assay on CP329 is 6.01 µM (active); in the assay with DFO2036, 5.01 µM (active); in the assay on DIV14, 12 µM (active); in the assay on DIV17, 13.5 µM (active); in the assay with DIV30 it was 4.78 µM (active); in the assay on Dd2, 10 µM (active). In the assay with ECU, the Potency is 11.2 µM (active).

Regarding `N#CN`, the Potency entry in the assay with CP260, in the assay with CP262, with CP265, with CP266, in the assay with CP268 and in the assay with CP269 was “inactive” in each case. For the same compound, the Potency entry with CP286, in the assay with CP291, in the assay with CP297, in the assay with CP305, in the assay on CP315 and in the assay on CP325 was “inactive” in each case. The Potency result in the assay with CP329, in the assay with CP335, in the assay on DFO2036, in the assay on DIV14, in the assay with DIV17 and in the assay on Dd2 was “inactive” in each case. Moreover, the Potency result with ECU is “inactive”.

As to `CCNC(C)Cc1cccc(C(F)(F)F)c1` (stereo not given), the Potency result with CP260, in the assay on CP262, in the assay with CP265, in the assay on CP266, with CP268 and with CP269 was “inactive” throughout. Moreover, the Potency entry with CP286, in the assay on CP291, with CP297, with CP305, in the assay with CP315 and with CP325 was “inactive” each time. Further, the Potency result with CP329, in the assay with DFO2036, in the assay with DIV14, with DIV17, with DIV30 and in the assay on Dd2 was “inactive” throughout.

On to `COCC(C)N(C(=O)CCl)c1c(C)csc1C` (stereo not given), for which the Potency result in the assay with CP260, in the assay with CP262, with CP265, in the assay on CP266, in the assay on CP268 and in the assay with CP269 was “inactive” throughout. In addition, the Potency entry in the assay with CP286, with CP291, in the assay on CP305, with CP315, in the assay on CP325 and with CP329 was “inactive” throughout. For the same compound, the Potency entry with CP335, with DFO2036, with DIV14, with DIV17, in the assay on Dd2 and in the assay with ECU was “inactive” throughout.

Take `O=[N+]([O-])c1cc(I)c(O)c(I)c1`: the Potency entry with CP260, in the assay on CP262, in the assay on CP265, in the assay on CP268, in the assay on CP269 and in the assay with CP286 was “inactive” each time. Also, the Potency result with CP291, with CP297, with CP305, in the assay with CP315, in the assay on CP325 and in the assay on CP329 was “inactive” throughout. Also, the Potency result in the assay with CP335, in the assay with DFO2036, with DIV14, with DIV17, with DIV30 and with Dd2 was “inactive” throughout. In addition, the Potency result in the assay with ECU is “inactive”.

For the compound `ClC1C(Cl)C(Cl)C(Cl)C(Cl)C1Cl` (stereo not given), the Potency result in the assay with CP260, with CP262, with CP265, in the assay with CP266, in the assay with CP268 and in the assay on CP269 was “inactive” in each case. Further, the Potency result in the assay on CP286, in the assay on CP291, with CP297, in the assay with CP305, with CP315 and in the assay on CP325 was “inactive” each time. Also, the Potency entry with CP329, with CP335, in the assay with DFO2036, in the assay with DIV17, with DIV30 and in the assay with Dd2 was “inactive” each time. In the assay on ECU, the Potency entry was “inactive”.

Take `Clc1ccc(C2(Cn3cncn3)OCCO2)c(Cl)c1`: the Potency result with CP260, in the assay on CP262, with CP265, with CP266, in the assay on CP268 and in the assay with CP269 was “inactive” in each case. Further, the Potency entry with CP286, in the assay with CP291, in the assay with CP297, in the assay on CP305, in the assay with CP315 and in the assay on CP325 was “inactive” throughout. For the same compound, the Potency entry in the assay on CP329, in the assay on CP335, in the assay on DFO2036, with DIV14, with DIV17 and in the assay on DIV30 was “inactive” throughout. Moreover, the Potency entry in the assay with Dd2 and with ECU was “inactive” each time.
